Drawing on PubChem BioAssay, this text covers composite z-score and z-score for 17 compounds.

Test [1] concerns XIP peptide (Xip251-270) binding. The experiment in a line: XIP fragment 251-270 binding compounds – biochemical, small-molecule microarray, fluorescence 635/667 nm, 0.1 µg/mL protein, primary screen (AID 1182). Conditions: fluorescent protein binding, 635 nm, higher = more signal, called active from +8 up or from −8 down.
The subject of the next test is XIP peptide (Xip251-270). In words: compounds binding XIP fragment 251-270 – biochemical, small-molecule microarray, fluorescence 635/667 nm, 0.5 µg/mL protein, primary screen (AID 1183). Conditions: fluorescence 635 nm, higher = more signal.
A short description of test [2]: blood-stage malaria parasite viability loss – strain 3D7, DAPI fluorescence, 100 nL, primary screen (AID 1184).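 Note: parasites grown inside human red blood cells in medium with human serum.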 Conditions: P. falciparum 3D7 growth, 3 d, higher = more signal.
Test [3] deals with Homeobox protein Hox-A13 (Mus musculus) (UniProt Q62424). The experiment in a line: disruptors of Hoxa13 oligonucleotide interaction – biochemical, fluorescence polarization, labeled oligonucleotide, primary screen (AID 1185). The conditions noted are these: Hoxa13:DNA binding, 15 min, higher = more signal, called active from +8 up or from −8 down. For orientation: Polarisation of emitted light reports the rotation of a fluorescent probe.

A short description of test [4]: blockers of DNA damage checkpoint Chk1 activation – imaging, HeLa, hydroxyurea, phospho-Chk1 antibody, percent positive cells, primary screen (AID 1186). Conditions: hydroxyurea-induced phospho-Chk1 immunofluorescence imaging, higher = more signal.
Test [5] is described as follows: blockers of DNA damage checkpoint Chk1 activation – imaging, HeLa, hydroxyurea, phospho-Chk1 nuclear intensity, primary screen (AID 1187). The conditions noted are these: hydroxyurea-induced phospho-Chk1 immunofluorescence imaging, higher = more signal.

The source made the active and inactive calls. Unless noted, the rule behind the calls is not given here.

Sequence of Homeobox protein Hox-A13 (Mus musculus) (Q62424 whole entry, looked up): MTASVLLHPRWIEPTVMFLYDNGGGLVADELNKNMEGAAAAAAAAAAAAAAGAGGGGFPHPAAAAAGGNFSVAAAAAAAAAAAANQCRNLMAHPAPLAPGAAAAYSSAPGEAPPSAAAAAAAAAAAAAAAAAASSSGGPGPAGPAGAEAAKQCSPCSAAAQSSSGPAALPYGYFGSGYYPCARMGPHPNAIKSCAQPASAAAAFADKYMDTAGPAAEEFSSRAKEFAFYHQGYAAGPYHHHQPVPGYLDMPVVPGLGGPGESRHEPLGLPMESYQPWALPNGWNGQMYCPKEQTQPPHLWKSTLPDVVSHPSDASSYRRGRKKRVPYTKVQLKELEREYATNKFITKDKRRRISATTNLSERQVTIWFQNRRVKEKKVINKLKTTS

Take `CC(CO)N1C(=O)[C@@H]2[C@H]3C(=O)OCC=C[C@H]3OC23C=CCN(c2ccc4ccccc4c2)C(=O)[C@@H]13` (some centres not stated): the composite z-score in test [1] was -0.0975 (inactive); in the test on XIP peptide (Xip251-270), 0.547. The z-score in test [2] is 0.48; in test [3] it was -4.49 (inactive); in test [4], -0.233 (inactive); in test [5] it was 0.0823 (inactive).

For the compound `COC(=O)[C@@]1(Cc2ccc(F)cc2)[C@H]2c3cc(C(=O)N(C)C)n(Cc4cccc5ccccc45)c3C[C@H]2CN1C(=O)c1ccccc1`, the composite z-score in test [1] was 0.0361 (inactive); in the test on XIP peptide (Xip251-270) it was 0.891. The z-score in test [2] was -1.51; in test [3], -4.81 (inactive); in test [4], 0.406 (inactive); in test [5] it was 0.252 (inactive).

Take `CN(C)CCCCCCNC(=O)[C@@H]1C[C@@H]2C(=O)N[C@@H](CCCC[N+](C)(C)C)C(=O)N2[C@@H]1c1cccc(OCCO)c1`: the composite z-score in test [1] is 0.877 (inactive); with XIP peptide (Xip251-270), -0.0938. Besides, the z-score in test [2] is -0.143; in test [3], -1.8 (inactive); in test [4], 0.559 (inactive); in test [5], 0.952 (inactive).

With `C=C(CCCC)/C(=C/C[C@@H](OC(C)=O)c1ccc(OCCO)cc1)c1cc(C(=O)OC)ccc1OC`, the composite z-score was 0.952 (inactive) in test [1] and 0.633 in the test on XIP peptide (Xip251-270). The z-score in test [2] was -3.06; in test [3], -4.07 (inactive); in test [4], 0.526 (inactive); in test [5] it was 0.765 (inactive).

As for `COC(=O)C1=CC(CCCO)=CC(c2ccc(CN3CCCC3)cc2)N(C)C=C1C(=O)OC` (configuration not stated), the results for the composite z-score (in test [1]; with XIP peptide (Xip251-270)) were 0.736 (inactive) and 0.873, respectively. Moreover, the z-score was 0.34 in test [2], -6.09 (inactive) in test [3], -0.118 (inactive) in test [4] and -0.428 (inactive) in test [5].

Turning to `COCCCNC(=O)[C@]1(Cc2ccccc2N=[N+]=[N-])N=C(c2ccc(OCCCO)cc2)O[C@@H]1c1ccccc1`, the composite z-score in test [1] was 1.22 (inactive); with XIP peptide (Xip251-270) it was 0.77. The z-score in test [2] is -2.17; in test [3], -2.62 (inactive); in test [4], -0.129 (inactive); in test [5], 0.0037 (inactive).

Regarding `NCCCCCCNC(=O)[C@@H]1C[C@@H]2C(=O)NCC(=O)N2[C@@H]1c1cccc(OCCO)c1`, the composite z-score in test [1] was 0.592 (inactive); in the test on XIP peptide (Xip251-270), 0.354. The z-score was 0.418 in test [2], -1.96 (inactive) in test [3], 0.13 (inactive) in test [4] and 0.118 (inactive) in test [5].

In the case of `OCCCc1cc[n+](Cc2cc3c(cc2Br)OCO3)cc1`, the figures for the composite z-score (in test [1]; with XIP peptide (Xip251-270)) were 0.0084 (inactive) and 0.579, respectively. Moreover, the z-score is -1.96 in test [2], -2.45 (inactive) in test [3], -0.0355 (inactive) in test [4] and 0.0561 (inactive) in test [5].

Consider `C=CCOC(=O)[C@H]1[C@@H]2C(=O)O[C@@H](c3ccccc3)[C@@H](c3ccccc3)N2[C@@H](c2ccc(OCCOC(=O)[C@H]3C[C@H]4C(=O)NCC(=O)N4[C@H]3c3ccc(O)cc3)cc2)[C@]12C(=O)Nc1ccccc12`, for which the composite z-score in test [1] is 0.758 (inactive); in the test with XIP peptide (Xip251-270), 0.81. The z-score in test [2] was -1.56; in test [3], -0.844 (inactive); in test [4], -0.374 (inactive); in test [5], 0.182 (inactive).

On to `CCCCCCc1nc(-c2ccc(OC)nc2)c(C)c2c1[Si](C(C)C)(C(C)C)OC2`, for which the composite z-score in test [1] is -0.186 (inactive); in the test on XIP peptide (Xip251-270), -0.7. The z-score in test [2] is -2.14; in test [3] it was 0.384 (inactive); in test [4] it was -0.531 (inactive); in test [5] it was 0.0171 (inactive).

For `COc1c(C)cc(-c2nc(-c3ccccc3)c3c(c2C)CO[Si]3(C(C)C)C(C)C)cc1C`, the composite z-score in test [1] is 0.412 (inactive); in the test on XIP peptide (Xip251-270), -0.487. The z-score in test [2] was -2.79; in test [3], -0.848 (inactive); in test [4], 0.157 (inactive); in test [5], 0.0254 (inactive).

In the case of `COCCOC(=O)N1C(=O)[C@@]2(c3ccccc31)[C@H](C(=O)Nc1nc3ccccc3s1)[C@H]1C(=O)O[C@H](c3ccccc3)[C@H](c3ccccc3)N1[C@@H]2c1ccccc1OCCO`, the composite z-score in test [1] is 0.238 (inactive); with XIP peptide (Xip251-270), 0.801. For the same compound, the z-score in test [2] is -1.68; in test [3] it was -0.587 (inactive); in test [4], 0.152 (inactive); in test [5], 0.367 (inactive).

`COc1ccc(CCNC(=O)[C@@]2(C)c3ccccc3C(=O)N(Cc3ccc(OC(F)(F)F)cc3)[C@H]2c2ccc(CO)cc2)cc1`: the composite z-score is 1.06 (inactive) in test [1] and 0.666 in the test with XIP peptide (Xip251-270). For the same compound, the z-score in test [2] is -1.21; in test [3], -4.22 (inactive); in test [4] it was -0.141 (inactive); in test [5] it was -0.102 (inactive).

With `C=CCNC(=O)[C@H]1[C@@H]2C(=O)O[C@@H](c3ccccc3)[C@@H](c3ccccc3)N2[C@@H](c2ccc(OCCO)cc2)[C@]12C(=O)N(C(=O)OCCOC)c1ccc(C#CCNC(N)=O)cc12`, the composite z-score was 0.797 (inactive) in test [1] and 0.579 in the test on XIP peptide (Xip251-270). Moreover, the z-score in test [2] is 0.0978; in test [3], -1.67 (inactive); in test [4] it was -0.128 (inactive); in test [5], -0.209 (inactive).

Consider `COc1cc(Cc2cc3c(c(CCc4ccccc4)n2)[Si](C(C)C)(C(C)C)O[C@H]3c2ccccc2)cc(OC)c1OC`, for which the composite z-score in test [1] is 0.41 (inactive); with XIP peptide (Xip251-270) it was 0.202. Besides, the z-score in test [2] was 0.578; in test [3], -5.59 (inactive); in test [4] it was -0.167 (inactive); in test [5], -0.286 (inactive).

On to `CCOC(=O)C[C@H]1[C@H](OC(=O)c2ccc(-c3ccccc3)cc2)[C@@H](NC(=O)c2ccc(-c3ccccc3)cc2)c2cc(OCCCO)ccc2N1C(=O)c1ccccc1`, for which the composite z-score is 1.11 (inactive) in test [1] and 0.426 in the test on XIP peptide (Xip251-270). Besides, the z-score in test [2] was -0.482; in test [3], -1.22 (inactive); in test [4] it was -0.166 (inactive); in test [5] it was 0.205 (inactive).

For `CCOC(=O)C1=C[C@@H](C(C)(C)C)N(S(=O)(=O)c2ccc(C)cc2)[C@H]1c1ccc(OC)cc1`, the composite z-score in test [1] was 0.58 (inactive); in the test with XIP peptide (Xip251-270), 0.582. For the same compound, the z-score in test [2] was -1.88; in test [3], -0.488 (inactive); in test [4], 0.15 (inactive); in test [5] it was 0.503 (inactive).
